# Results reported in ChEMBL document CHEMBL1961873, “Compounds: GSK PKIS; Assays: Nanosyn kinase panel” (2012).
# Columns and labels:
# [1] = molecular target: Rho-associated protein kinase 1 (Homo sapiens) (UniProt Q13464); conditions: at 1 µM;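 further: reported values are mean percent inhibition of ROCK1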
# [2] = molecular target: Rho-associated protein kinase 2 (Homo sapiens) (UniProt O75116); conditions: at 0.1 µM
# [3] = molecular target: Rho-associated protein kinase 2 (Homo sapiens) (UniProt O75116); conditions: at 1 µM
# [4] = molecular target: Ribosomal protein S6 kinase alpha-1 (Homo sapiens) (UniProt Q15418); conditions: at 0.1 µM
# [5] = molecular target: Ribosomal protein S6 kinase alpha-1 (Homo sapiens) (UniProt Q15418); conditions: at 1 µM
# [6] = molecular target: Ribosomal protein S6 kinase alpha-3 (Homo sapiens) (UniProt P51812); conditions: at 0.1 µM
# [7] = molecular target: Ribosomal protein S6 kinase alpha-3 (Homo sapiens) (UniProt P51812); conditions: at 1 µM
# [8] = molecular target: Ribosomal protein S6 kinase alpha-2 (Homo sapiens) (UniProt Q15349); conditions: at 0.1 µM
# [9] = molecular target: Ribosomal protein S6 kinase alpha-2 (Homo sapiens) (UniProt Q15349); conditions: at 1 µM
# [10] = molecular target: Ribosomal protein S6 kinase alpha-6 (Homo sapiens) (UniProt Q9UK32); conditions: at 0.1 µM
# [11] = molecular target: Ribosomal protein S6 kinase alpha-6 (Homo sapiens) (UniProt Q9UK32); conditions: at 1 µM
# [12] = molecular target: T1, Serine/threonine-protein kinase Sgk1 (Homo sapiens) (UniProt O00141); conditions: at 0.1 µM
# T1 sequence (whole entry): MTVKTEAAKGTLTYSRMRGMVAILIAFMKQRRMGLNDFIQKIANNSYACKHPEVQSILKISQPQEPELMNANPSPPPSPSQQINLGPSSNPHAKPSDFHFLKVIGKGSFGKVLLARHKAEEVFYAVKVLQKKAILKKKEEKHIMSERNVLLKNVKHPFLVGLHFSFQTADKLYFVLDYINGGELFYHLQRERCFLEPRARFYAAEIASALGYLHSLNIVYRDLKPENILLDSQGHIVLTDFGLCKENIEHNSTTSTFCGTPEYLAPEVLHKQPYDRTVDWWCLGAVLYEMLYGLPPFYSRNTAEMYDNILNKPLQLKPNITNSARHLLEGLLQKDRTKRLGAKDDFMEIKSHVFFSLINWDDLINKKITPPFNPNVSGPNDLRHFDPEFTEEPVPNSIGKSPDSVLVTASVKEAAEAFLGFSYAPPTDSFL
# [13] = molecular target: T1, Serine/threonine-protein kinase Sgk1 (Homo sapiens); conditions: at 1 µM
# [14] = molecular target: T2, Serine/threonine-protein kinase Sgk2 (Homo sapiens) (UniProt Q9HBY8); conditions: at 0.1 µM
# T2 sequence (whole entry): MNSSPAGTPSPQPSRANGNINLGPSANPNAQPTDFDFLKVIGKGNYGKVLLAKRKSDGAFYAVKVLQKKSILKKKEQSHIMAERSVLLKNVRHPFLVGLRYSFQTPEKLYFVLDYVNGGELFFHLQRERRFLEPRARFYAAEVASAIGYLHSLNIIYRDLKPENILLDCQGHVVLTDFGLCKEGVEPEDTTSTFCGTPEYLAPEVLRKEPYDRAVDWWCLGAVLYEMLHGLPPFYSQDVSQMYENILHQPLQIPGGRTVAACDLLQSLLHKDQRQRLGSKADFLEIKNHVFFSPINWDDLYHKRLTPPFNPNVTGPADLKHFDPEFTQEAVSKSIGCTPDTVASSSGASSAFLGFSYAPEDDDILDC
# [15] = molecular target: T2, Serine/threonine-protein kinase Sgk2 (Homo sapiens); conditions: at 1 µM
# [16] = molecular target: T3, Serine/threonine-protein kinase Sgk3 (Homo sapiens) (UniProt Q96BR1); conditions: at 0.1 µM
# T3 sequence (whole entry): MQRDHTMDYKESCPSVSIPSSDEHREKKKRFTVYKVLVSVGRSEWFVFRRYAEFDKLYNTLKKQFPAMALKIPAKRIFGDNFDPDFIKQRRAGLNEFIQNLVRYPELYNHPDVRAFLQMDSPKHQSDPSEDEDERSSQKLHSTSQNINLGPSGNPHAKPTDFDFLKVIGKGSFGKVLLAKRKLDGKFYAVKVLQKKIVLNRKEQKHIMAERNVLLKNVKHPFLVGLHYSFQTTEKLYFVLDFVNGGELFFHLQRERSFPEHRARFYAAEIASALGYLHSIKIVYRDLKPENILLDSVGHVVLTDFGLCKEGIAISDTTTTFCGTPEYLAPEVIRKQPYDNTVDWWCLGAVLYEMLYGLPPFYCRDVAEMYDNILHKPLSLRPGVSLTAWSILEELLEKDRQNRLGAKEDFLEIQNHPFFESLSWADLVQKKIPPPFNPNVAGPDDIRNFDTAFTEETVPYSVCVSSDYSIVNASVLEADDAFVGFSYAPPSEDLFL
# [17] = molecular target: T3, Serine/threonine-protein kinase Sgk3 (Homo sapiens); conditions: at 1 µM
# [18] = molecular target: 5'-AMP-activated protein kinase catalytic subunit alpha-1 (Homo sapiens) (UniProt Q13131); conditions: at 0.1 µM
# [19] = molecular target: 5'-AMP-activated protein kinase catalytic subunit alpha-1 (Homo sapiens) (UniProt Q13131); conditions: at 1 µM
# [20] = molecular target: 5'-AMP-activated protein kinase catalytic subunit alpha-2 (Homo sapiens) (UniProt P54646); conditions: at 0.1 µM;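 further: mean inhibition measured on the AMPK complex of alpha2, beta1 and gamma1 subunits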
# Chain of 5'-AMP-activated protein kinase catalytic subunit alpha-2 (Homo sapiens) (P54646 whole entry, looked up): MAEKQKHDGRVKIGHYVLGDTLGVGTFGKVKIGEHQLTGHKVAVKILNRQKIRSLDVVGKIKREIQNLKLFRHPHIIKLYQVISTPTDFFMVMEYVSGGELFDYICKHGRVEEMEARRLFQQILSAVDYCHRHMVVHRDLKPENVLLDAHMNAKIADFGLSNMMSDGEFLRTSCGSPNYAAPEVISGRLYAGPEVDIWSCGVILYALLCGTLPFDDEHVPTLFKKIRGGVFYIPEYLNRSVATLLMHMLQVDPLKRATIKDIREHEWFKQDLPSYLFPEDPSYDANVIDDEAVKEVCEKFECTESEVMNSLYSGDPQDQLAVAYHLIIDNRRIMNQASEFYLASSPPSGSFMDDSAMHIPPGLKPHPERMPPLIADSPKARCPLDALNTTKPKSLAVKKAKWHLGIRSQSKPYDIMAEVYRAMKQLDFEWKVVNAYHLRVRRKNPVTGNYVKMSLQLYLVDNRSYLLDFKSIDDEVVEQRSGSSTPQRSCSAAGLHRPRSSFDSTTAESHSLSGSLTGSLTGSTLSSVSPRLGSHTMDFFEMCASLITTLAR
# Chain of 5'-AMP-activated protein kinase catalytic subunit alpha-1 (Homo sapiens) (Q13131 whole entry, looked up): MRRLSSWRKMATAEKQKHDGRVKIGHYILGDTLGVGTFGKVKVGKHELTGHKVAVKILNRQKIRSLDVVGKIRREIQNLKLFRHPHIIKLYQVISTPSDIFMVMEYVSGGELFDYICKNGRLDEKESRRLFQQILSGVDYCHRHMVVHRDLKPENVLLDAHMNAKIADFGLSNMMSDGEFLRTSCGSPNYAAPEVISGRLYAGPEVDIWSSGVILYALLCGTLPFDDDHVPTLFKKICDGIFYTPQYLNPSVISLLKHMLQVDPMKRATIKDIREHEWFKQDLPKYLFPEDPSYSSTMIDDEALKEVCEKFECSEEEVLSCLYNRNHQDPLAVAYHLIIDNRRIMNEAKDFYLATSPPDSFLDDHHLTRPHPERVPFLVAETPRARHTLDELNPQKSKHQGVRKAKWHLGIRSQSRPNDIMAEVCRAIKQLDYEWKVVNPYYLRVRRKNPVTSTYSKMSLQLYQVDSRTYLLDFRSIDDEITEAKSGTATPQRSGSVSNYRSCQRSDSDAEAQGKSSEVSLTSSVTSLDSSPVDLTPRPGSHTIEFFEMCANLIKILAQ
# Chain of Ribosomal protein S6 kinase alpha-6 (Homo sapiens) (Q9UK32 whole entry): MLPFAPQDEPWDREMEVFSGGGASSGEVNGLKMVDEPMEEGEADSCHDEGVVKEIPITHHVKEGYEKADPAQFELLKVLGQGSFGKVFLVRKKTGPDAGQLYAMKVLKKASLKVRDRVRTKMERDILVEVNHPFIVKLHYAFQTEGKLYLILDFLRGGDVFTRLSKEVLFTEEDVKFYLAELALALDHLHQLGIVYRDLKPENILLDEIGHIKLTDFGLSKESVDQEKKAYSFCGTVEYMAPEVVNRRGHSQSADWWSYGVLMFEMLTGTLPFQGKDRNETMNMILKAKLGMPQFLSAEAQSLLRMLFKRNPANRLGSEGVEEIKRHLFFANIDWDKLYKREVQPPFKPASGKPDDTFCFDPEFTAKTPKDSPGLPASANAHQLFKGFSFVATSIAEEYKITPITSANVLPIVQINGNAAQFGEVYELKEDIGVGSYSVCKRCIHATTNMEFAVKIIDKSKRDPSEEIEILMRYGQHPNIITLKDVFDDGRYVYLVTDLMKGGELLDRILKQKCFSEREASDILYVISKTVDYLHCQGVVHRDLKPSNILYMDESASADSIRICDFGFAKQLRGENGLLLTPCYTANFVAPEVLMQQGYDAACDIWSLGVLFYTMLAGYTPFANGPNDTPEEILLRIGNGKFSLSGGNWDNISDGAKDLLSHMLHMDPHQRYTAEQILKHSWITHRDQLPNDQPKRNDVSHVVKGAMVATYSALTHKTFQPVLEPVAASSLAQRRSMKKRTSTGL
# Chain of Ribosomal protein S6 kinase alpha-3 (Homo sapiens) (P51812 whole entry): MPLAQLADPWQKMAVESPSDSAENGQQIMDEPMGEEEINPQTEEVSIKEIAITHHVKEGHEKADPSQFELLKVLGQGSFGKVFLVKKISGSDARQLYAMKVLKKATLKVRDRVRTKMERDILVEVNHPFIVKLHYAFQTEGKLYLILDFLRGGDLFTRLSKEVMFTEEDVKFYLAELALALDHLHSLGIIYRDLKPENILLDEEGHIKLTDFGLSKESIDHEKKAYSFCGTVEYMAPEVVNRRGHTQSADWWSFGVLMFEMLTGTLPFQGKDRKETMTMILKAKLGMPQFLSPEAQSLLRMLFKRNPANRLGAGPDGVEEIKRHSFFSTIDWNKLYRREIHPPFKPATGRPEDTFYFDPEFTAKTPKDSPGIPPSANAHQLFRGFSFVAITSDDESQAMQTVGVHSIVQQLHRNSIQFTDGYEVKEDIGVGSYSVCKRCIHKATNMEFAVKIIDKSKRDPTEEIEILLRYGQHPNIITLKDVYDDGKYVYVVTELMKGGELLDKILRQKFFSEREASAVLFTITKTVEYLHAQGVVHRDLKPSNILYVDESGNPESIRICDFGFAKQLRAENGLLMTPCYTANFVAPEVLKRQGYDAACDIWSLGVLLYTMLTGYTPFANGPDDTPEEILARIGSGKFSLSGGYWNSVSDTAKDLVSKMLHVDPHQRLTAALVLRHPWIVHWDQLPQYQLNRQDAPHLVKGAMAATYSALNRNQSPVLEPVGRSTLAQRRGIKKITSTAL
# Chain of Rho-associated protein kinase 2 (Homo sapiens) (O75116 whole entry, looked up): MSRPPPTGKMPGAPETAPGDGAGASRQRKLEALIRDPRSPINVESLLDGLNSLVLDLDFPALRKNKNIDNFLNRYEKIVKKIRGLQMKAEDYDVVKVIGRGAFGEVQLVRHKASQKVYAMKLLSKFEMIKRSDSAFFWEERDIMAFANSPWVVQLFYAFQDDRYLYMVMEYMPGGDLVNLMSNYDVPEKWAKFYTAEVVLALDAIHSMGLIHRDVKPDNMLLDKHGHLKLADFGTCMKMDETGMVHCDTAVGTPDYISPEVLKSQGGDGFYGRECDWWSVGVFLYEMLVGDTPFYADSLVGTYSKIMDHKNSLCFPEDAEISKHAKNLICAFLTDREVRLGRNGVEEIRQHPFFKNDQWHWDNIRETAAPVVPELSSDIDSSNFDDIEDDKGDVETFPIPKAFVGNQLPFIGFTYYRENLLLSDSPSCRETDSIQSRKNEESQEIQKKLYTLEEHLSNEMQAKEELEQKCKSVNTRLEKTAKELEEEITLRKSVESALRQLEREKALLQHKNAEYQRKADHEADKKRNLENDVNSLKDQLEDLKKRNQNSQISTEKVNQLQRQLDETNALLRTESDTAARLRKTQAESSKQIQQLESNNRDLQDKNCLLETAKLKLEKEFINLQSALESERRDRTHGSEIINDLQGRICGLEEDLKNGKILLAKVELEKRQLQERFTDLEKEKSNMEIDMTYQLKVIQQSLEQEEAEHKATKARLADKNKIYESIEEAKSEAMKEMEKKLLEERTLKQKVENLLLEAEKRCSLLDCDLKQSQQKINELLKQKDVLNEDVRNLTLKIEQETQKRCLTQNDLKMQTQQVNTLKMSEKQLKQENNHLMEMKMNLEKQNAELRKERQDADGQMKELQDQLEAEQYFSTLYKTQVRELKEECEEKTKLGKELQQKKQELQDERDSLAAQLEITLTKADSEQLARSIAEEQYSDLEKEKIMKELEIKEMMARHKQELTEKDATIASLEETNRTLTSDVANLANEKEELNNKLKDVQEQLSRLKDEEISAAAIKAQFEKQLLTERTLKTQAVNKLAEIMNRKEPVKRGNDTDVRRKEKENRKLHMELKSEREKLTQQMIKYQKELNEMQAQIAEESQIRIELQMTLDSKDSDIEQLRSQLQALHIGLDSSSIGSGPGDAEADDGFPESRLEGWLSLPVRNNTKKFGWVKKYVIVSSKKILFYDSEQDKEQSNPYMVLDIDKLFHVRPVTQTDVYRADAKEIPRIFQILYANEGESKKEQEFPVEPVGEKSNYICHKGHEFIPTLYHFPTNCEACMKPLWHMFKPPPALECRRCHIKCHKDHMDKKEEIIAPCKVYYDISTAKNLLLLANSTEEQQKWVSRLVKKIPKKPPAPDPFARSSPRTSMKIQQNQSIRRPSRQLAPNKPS
# Chain of Ribosomal protein S6 kinase alpha-1 (Homo sapiens) (Q15418 whole entry): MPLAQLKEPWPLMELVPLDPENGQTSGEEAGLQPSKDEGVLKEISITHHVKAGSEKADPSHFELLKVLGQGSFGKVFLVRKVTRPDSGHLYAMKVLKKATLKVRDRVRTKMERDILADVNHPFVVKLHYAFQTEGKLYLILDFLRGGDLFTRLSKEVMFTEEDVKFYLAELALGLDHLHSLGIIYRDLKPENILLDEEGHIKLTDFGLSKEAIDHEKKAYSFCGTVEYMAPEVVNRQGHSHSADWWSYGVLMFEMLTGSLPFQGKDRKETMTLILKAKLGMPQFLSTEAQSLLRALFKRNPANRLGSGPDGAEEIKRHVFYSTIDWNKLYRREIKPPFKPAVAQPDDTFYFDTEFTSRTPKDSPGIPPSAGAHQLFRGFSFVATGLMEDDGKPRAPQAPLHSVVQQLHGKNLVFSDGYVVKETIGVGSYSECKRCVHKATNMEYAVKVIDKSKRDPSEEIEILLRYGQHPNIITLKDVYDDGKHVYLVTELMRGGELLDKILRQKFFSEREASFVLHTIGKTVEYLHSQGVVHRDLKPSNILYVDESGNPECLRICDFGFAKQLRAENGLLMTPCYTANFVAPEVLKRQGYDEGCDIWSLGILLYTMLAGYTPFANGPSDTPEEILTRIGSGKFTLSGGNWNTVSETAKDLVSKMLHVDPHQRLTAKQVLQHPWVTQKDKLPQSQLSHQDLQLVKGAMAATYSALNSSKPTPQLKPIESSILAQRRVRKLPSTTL
SMILES,inhibition [1] [%],inhibition [2] [%],inhibition [3] [%],inhibition [4] [%],inhibition [5] [%],inhibition [6] [%],inhibition [7] [%],inhibition [8] [%],inhibition [9] [%],inhibition [10] [%],inhibition [11] [%],inhibition [12] [%],inhibition [13] [%],inhibition [14] [%],inhibition [15] [%],inhibition [16] [%],inhibition [17] [%],inhibition [18] [%],inhibition [19] [%],inhibition [20] [%]
CC(C)c1ccc2c(c1)NC(=O)/C2=N/Nc1ccc(S(N)(=O)=O)cc1,-1.28,-1.58,-0.82,0.52,0.63,-0.56,2.05,1,2.15,-0.83,0.17,0.54,0.73,5.31,-4.03,4.97,-1.88,-0.83,0.29,1.03
Cc1ccc2c(c1)/C(=N/Nc1ccc(S(N)(=O)=O)cc1)C(=O)N2,2.75,-0.99,2.52,0.21,0.22,0.34,2.42,0.05,3.92,1.62,2.46,0.97,1.07,1.13,0.76,-0.94,-1.14,1.77,6.53,0.59
NS(=O)(=O)c1ccc(-c2cc3ccncc3cc2OCc2ccccc2)cc1,4.04,2.48,6.37,1.11,3.06,-0.24,0.92,0.22,2.19,-0.43,0.34,2.5,2.69,1.44,-1.22,0.75,2.72,2.82,3.15,0.66
COc1ccc(-c2nn3ncccc3c2-c2ccnc(Nc3cccc(C(F)(F)F)c3)n2)cc1,0.6,2.74,1.41,1.07,2.11,1.27,1.97,1.64,2.11,0.81,0.26,1.37,2.02,1.57,4.94,3.1,3.41,2.78,3.84,1.06
Cc1ccc(Nc2ccnc(Nc3cccc(C(N)=O)c3)n2)cc1O,5.78,4.11,13.6,2.41,3.62,1.82,2.23,1.81,3.37,2.28,7.33,1.93,4.05,5.55,3.06,1.32,3.83,2.46,6.79,1.35
NS(=O)(=O)c1ccc(Nc2cc(-c3cccc(O)c3)n[nH]2)cc1,2.17,3.43,4.85,2.5,6.11,2.14,6.36,1.18,5.39,1.24,4.67,6.76,4.48,2.52,1.36,6.64,2.75,5.36,11.1,5.11
CS(=O)(=O)Nc1cccc(-c2ccc3c(NC(=O)C4CC4)n[nH]c3c2)c1,0.09,0.82,-0.9,-0.15,-0.83,1.31,1.41,1.1,2.19,1.24,1.64,1.2,1.36,0.93,-0.04,1.19,-0.96,1.97,1.56,-0.32
COc1cc(/C=N/Nc2ncnc3c2cnn3C(C)C)ccc1O,4.3,0.86,2.83,10.4,1.08,0.95,1.27,1.98,2.99,1.4,3.17,1.69,2.88,1.5,1.93,0.68,2.8,1.32,4.22,3.01
C[C@@H](Oc1cc(-n2cnc3ccc(OCC4CCN(C)CC4)cc32)sc1C(N)=O)c1ccccc1C(F)(F)F,12,1.51,12,5.1,32.7,11.8,52,3.14,30.9,13.2,54.9,0.5,2.02,-2.58,-0.14,-1.97,-2.55,5.76,32.6,2.88
COc1cc(Nc2nccc(-c3cnn4ncccc34)n2)cc(OC)c1,8.16,2.33,15,1.35,3.27,1.72,4.75,1.42,5.35,0.97,6.06,2.68,4.34,1.68,-0.04,1.95,2.1,3.39,16.7,0.99
